From PubChem BioAssay (NCI)
About 83,000 compounds went through this panel and 20% of them were active in at least one assay; those are over-represented in the sample as a whole.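 A percent growth of 40 corresponds to 60% growth inhibition; 0 means no net growth; -100 means all cells died. Active threshold: below 10.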 Values without a mark were called inactive. Activity calls are given as the source filed them.

How the values were obtained:
Experiment in all cases: NCI-60 one-dose screen, 48 h (100 = growth as untreated, 0 = no growth, -100 = all killed)
Details in all cases: 10 µM unless noted
SK-MEL-2 melanoma = tested on: SK-MEL-2 melanoma
EKVX NSCLC = tested on: EKVX NSCLC
SN12C renal = tested on: SN12C renal
UO-31 renal = tested on: UO-31 renal
TK-10 renal = tested on: TK-10 renal
ACHN renal = tested on: ACHN renal
CAKI-1 renal = tested on: CAKI-1 renal
A498 renal = tested on: A498 renal
CCRF-CEM leukemia = tested on: CCRF-CEM leukemia
MOLT-4 leukemia = tested on: MOLT-4 leukemia
SR leukemia = tested on: SR leukemia
RPMI-8226 leukemia = tested on: RPMI-8226 leukemia
OVCAR-8 ovarian = tested on: OVCAR-8 ovarian
OVCAR-5 ovarian = tested on: OVCAR-5 ovarian
OVCAR-4 ovarian = tested on: OVCAR-4 ovarian
SK-OV-3 ovarian = tested on: SK-OV-3 ovarian
IGROV1 ovarian = tested on: IGROV1 ovarian
OVCAR-3 ovarian = tested on: OVCAR-3 ovarian
HS 578T breast = tested on: HS 578T breast
NCI/ADR-RES ovarian = tested on: NCI/ADR-RES ovarian

Row | SMILES | growth (SK-MEL-2 melanoma) | growth (EKVX NSCLC) [%] | growth (SN12C renal) | growth (UO-31 renal) | growth (TK-10 renal) | growth (ACHN renal) | growth (CAKI-1 renal) | growth (A498 renal) | growth (CCRF-CEM leukemia) | growth (MOLT-4 leukemia) | growth (SR leukemia) | growth (RPMI-8226 leukemia) | growth (OVCAR-8 ovarian) | growth (OVCAR-5 ovarian) | growth (OVCAR-4 ovarian) | growth (SK-OV-3 ovarian) | growth (IGROV1 ovarian) | growth (OVCAR-3 ovarian) | growth (HS 578T breast) | growth (NCI/ADR-RES ovarian)
1 | CC1CN(C(C)C)C(=S)N(c2ccccc2)C1=O (stereo not given) | 98.5% | 88.6 | 101% | 84.6% | 112% | 100% | 68.9% | 101% | 90.6% | 90% | 108% | 120% | 97.6% | 90.7% | 112% | 106% | 81.5% | 99.4% | 98% | 92.7%
2 | CC[C@H](Nc1ncnc(N)c1C(N)=O)c1nc2cccc(NCc3ccc(C(=O)NO)cc3)c2c(=O)n1-c1ccccc1 | 82.8% | 99.7 | 81.5% | 71.8% | 69.9% | 91% | 93.2% | 90.8% | 33% | 67.8% | 12% | 51% | 69.4% | 95.5% | 99% | 91.9% | 71% | 73.1% | 69.7% | 106%
3 | COC(/C=C/c1ccc([N+](=O)[O-])cc1)OC | 99% | 101 | 92.8% | 93.2% | 103% | 107% | 102% | 111% | 39.6% | 69.4% | 31.6% | 70% | 84.4% | 99.8% | 96.6% | 110% | 89% | 120% | 122% | 96%
4 | c1ccc(Sc2ncnc3ccccc23)cc1 | 44.3% | 84.2 | 69% | 52.7% | 96.5% | 90.9% | 65.5% | 82% | 48.5% | 38% | 25.5% | 20.9% | 82.1% | 98.4% | 76% | 112% | 77.9% | 71.2% | 77.9% | 83.5%
5 | COc1ccc(/C=C2\CN(C(=O)CCN3CCC(=NO)CC3)C/C(=C\c3ccc(OC)cc3)C2=O)cc1 | 89.4% | 28 | -52% (active) | -87.7% (active) | 21.5% | -41.7% (active) | 11.3% | 36.1% | 0.63% (active) | 0.493% (active) | 2.16% (active) | -11.1% (active) | 19.6% | -4.94% (active) | 28.2% | 68% | -14.1% (active) | 6.9% (active) | 6.95% (active) | 11.3%
6 | CSc1ccc(N=C=C(c2ccccc2)c2ccccc2)cc1 | 93.5% | 96.6 | 81.7% | 83.5% | 99.6% | 92.9% | 96.9% | 81.8% | 1.03% (active) | 34.7% | 50.7% | 88.5% | 89% | 93.2% | 110% | 90.1% | 95.7% | 103% | 86.8% | 104%
7 | O=C(Nc1ccc(CN2CCOCC2)cc1)c1[nH]ncc1Nc1ncnc2sccc12 | 2.93% (active) | 13.4 | 10.4% | 8.4% (active) | 8.06% (active) | 2.49% (active) | 13.2% | -36.8% (active) | 5.37% (active) | -2.6% (active) | -4.39% (active) | -3.98% (active) | 11.6% | 16.1% | 13.6% | 33% | 16.7% | -15.7% (active) | -2.92% (active) | 4.5% (active)
8 | CC1CN(Cc2ccco2)C(=S)N(c2ccccc2)C1=O (stereo not given) | 108% | 84.2 | 92% | 89.6% | 100% | 93.8% | 60.4% | 100% | 83.7% | 122% | 91.2% | 88.1% | 104% | 105% | 97% | 105% | 106% | 106% | 101% | 108%
9 | Cn1c2ccccc2c2c3c(c4c5ccccc5n(CCCCCC#N)c4c21)C(=O)N(O)C3=O | 34.5% | 88.2 | 10.8% | 2.03% (active) | 42.1% | -0.622% (active) | -32.3% (active) | -32% (active) | 3.22% (active) | 1.13% (active) | 1.39% (active) | 0.134% (active) | 27.5% | 12.8% | 28.4% | 37.1% | 27.6% | 6.92% (active) | 13% | 12.2%
10 | c1ccc2c(Nc3cccc4ccccc34)cccc2c1 | 38.6% | 78.1 | 58.8% | 41.3% | 81.3% | 79.1% | 40.3% | 81.2% | 59.8% | 30.5% | 31.6% | 68.3% | 65.7% | 103% | 86% | 59.5% | 56.8% | 43.8% | 62.6% | 29.8%
11 | O=C1/C(=C\c2cn(C(=O)c3ccc(Cl)cc3)c3ccccc23)c2ccccc2N1c1c(Cl)cccc1Cl | 103% | 97.8 | 89.5% | 77% | 119% | 97.6% | 86.4% | 103% | 111% | 89.6% | 99.6% | 101% | 113% | 94.3% | 99.5% | 116% | 99.2% | 116% | 107% | 99.7%
12 | CS(CCCCN=C=S)=NC(=O)c1c(F)c(F)c(F)c(F)c1F (stereo not given) | 94.2% | 97.8 | 61.1% | 59.6% | 66.6% | 52.4% | 71.3% | 112% | 36.8% | 66.2% | 2.68% (active) | 10.3% | 91.9% | 109% | 74.4% | 91.7% | 76.8% | 57.3% | 90.8% | 97.3%
13 | O=C1c2cc3c(cc2-c2c1c1cc(Cl)c(Cl)cc1c(=O)n2C[C@H](O)CO)OCO3 | -28.3% (active) | 14.2 | -22.2% (active) | -61.3% (active) | -28% (active) | -47.2% (active) | -0.657% (active) | -73.3% (active) | -5.01% (active) | -24.8% (active) | -23.2% (active) | -8.53% (active) | -20.2% (active) | -23% (active) | -51.8% (active) | -54% (active) | -2.45% (active) | -54.2% (active) | 33% | -29.4% (active)
14 | CC(C)[C@H]1COC(=O)N1[C@@H]1C(=O)N([C@@H](CCC(=O)N2CCN(C3CCCC3)CC2)C(=O)N[C@@H]2CCCc3ccccc32)[C@@H]1/C=C/c1cccc(Br)c1 | -7.94% (active) | 48.2 | 38% | 31% | 30.9% | 48.9% | 62.5% | 0.642% (active) | 32.8% | 17.9% | -18.9% (active) | 14.6% | 62.1% | 88.2% | 53.9% | 52.7% | 32% | 45.1% | 51.9% | 53%
